These results are taken from PubChem BioAssay (NCI).

Assay [1] in a line: NCI Yeast Anticancer Drug Screen. Data for the rad50 strain (AID 155).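 Also: 0% = growth of vehicle-only cultures of the same strain.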 Conditions: S. cerevisiae rad50 strain growth inhibition, hits give high values. The method, boiled down: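 Cells are treated with compound, grown, and their growth is then scored against vehicle-only cultures of the same repair-deficient yeast strain.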
Assay [2] is described as follows: NCI Yeast Anticancer Drug Screen. Data for the mec2-1 strain (AID 157). Conditions: S. cerevisiae mec2-1 strain, hits give high values. The method, boiled down:
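Test agents were screened against the mec2-1 yeast strain, with defined DNA repair or cell cycle alteration. Growth was scored as inhibition against vehicle-only controls.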

Assay [3] is described as follows: NCI Yeast Anticancer Drug Screen. Data for the sgs1 mgt1 strain (AID 161).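 Also: 0% = growth of cultures given vehicle only.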 Conditions: S. cerevisiae sgs1 mgt1 strain, hits give high values. The method, boiled down:
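Genetically altered yeast, compound exposure, growth inhibition relative to vehicle.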

A short description of assay [4]: NCI Yeast Anticancer Drug Screen. Data for the cln2 rad14 strain (AID 165).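 Also: 0% = growth equal to vehicle treated cultures.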 Conditions: S. cerevisiae cln2 rad14 strain, hits give high values. The method, boiled down:
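Growth of compound-exposed yeast (cln2 rad14 genotype) measured and expressed as inhibition relative to vehicle.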

A short description of assay [5]: NCI Yeast Anticancer Drug Screen. Data for the bub3 strain (AID 167). Conditions: S. cerevisiae bub3 mutant strain, hits give high values. The method, boiled down:
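Part of a panel of yeast mutants defective in DNA damage repair or cell cycle regulation. Each strain is grown with compound, and inhibition is calculated relative to solvent-treated cultures.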

Assay [6] can be described thus: NCI Yeast Anticancer Drug Screen. Data for the mlh1 rad18 strain (AID 175). Conditions: S. cerevisiae mlh1 rad18 strain growth inhibition, hits give high values. The method, boiled down: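 In this whole-cell yeast screen, a strain with altered DNA damage repair is challenged with compound, and its growth is measured against matched vehicle-treated controls.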
The mark [7] stands for this setting: at 5.0 µM (retest, dose inferred, filed as 0.5).
The mark [8] stands for this setting: at 50.0 µM (retest, dose inferred, filed as 5.0).

This is part of a sample that, as a whole, favours compounds with a hit. Of some 79,000 tested, about 15% had one in any assay. Unmarked numbers belong to inactive results. The source made the active and inactive calls. Rule as the data show it: active = growth inhibition above about 70%; inactive = the rest.

With `CCCCN1CCN(c2ccc([N+](=O)[O-])c3no[n+]([O-])c23)CC1`, the growth inhibition is 97% (active) in assay [1] (setting [7]); 99% (active) in assay [1] (setting [8]); 90.5% (active) in assay [1] (at 50.0 µM); 94% (active) in assay [2] (setting [7]); 99% (active) in assay [2] (setting [8]); 93.2% (active) in assay [2] (at 50.0 µM). The growth inhibition was 90% (active) in assay [3] (setting [7]); 99% (active) in assay [3] (setting [8]); 90.2% (active) in assay [3] (at 50.0 µM); 43% in assay [4] (setting [7]); 98% (active) in assay [4] (setting [8]); 88.2% (active) in assay [4] (at 50.0 µM). For the same compound, the growth inhibition was 58% in assay [5] (setting [7]); 98% (active) in assay [5] (setting [8]); 91.2% (active) in assay [5] (at 50.0 µM); 96% (active) in assay [6] (setting [7]); 99% (active) in assay [6] (setting [8]); 90.5% (active) in assay [6] (at 50.0 µM).

For the compound `C=C(Br)CN1CCC2(c3ccccc3)C(O)C([Se]c3ccccc3)CCC12` (configuration not stated), the growth inhibition was 85% (active) in assay [1] (setting [7]); 85% (active) in assay [1] (setting [8]); 83.1% (active) in assay [1] (at 50.0 µM); 78% (active) in assay [2] (setting [7]); 78% (active) in assay [2] (setting [8]); 84% (active) in assay [2] (at 50.0 µM). The growth inhibition in assay [3] (setting [7]) was 81% (active); in assay [3] (setting [8]), 81% (active); in assay [3] (at 50.0 µM) it was 78% (active); in assay [4] (setting [7]), 80% (active); in assay [4] (setting [8]), 80% (active); in assay [4] (at 50.0 µM), 83.3% (active). The growth inhibition was 84% (active) in assay [5] (setting [7]); 84% (active) in assay [5] (setting [8]); 84.8% (active) in assay [5] (at 50.0 µM); 89% (active) in assay [6] (setting [7]); 89% (active) in assay [6] (setting [8]); 82.8% (active) in assay [6] (at 50.0 µM).

With `CN(C)CC(CN1CCCC1)C(=O)c1ccccc1` (configuration not stated), the growth inhibition is 13% in assay [1] (setting [7]); 24% in assay [1] (setting [8]); 56.6% in assay [1] (at 50.0 µM); -2% in assay [2] (setting [7]); 36% in assay [2] (setting [8]); 41.4% in assay [2] (at 50.0 µM). The growth inhibition was 13% in assay [3] (setting [7]); 32% in assay [3] (setting [8]); 66.5% in assay [3] (at 50.0 µM); 26% in assay [4] (setting [7]); 33% in assay [4] (setting [8]); 11.2% in assay [4] (at 50.0 µM). Also, the growth inhibition in assay [5] (setting [7]) is 6%; in assay [5] (setting [8]) it was 39%; in assay [5] (at 50.0 µM) it was 65.5%; in assay [6] (setting [7]), 15%; in assay [6] (setting [8]), 32%; in assay [6] (at 50.0 µM) it was 75.2% (active).

Consider `O=[N+]([O-])C12CCCCC1([N+](=O)[O-])CCCC2` (configuration not stated), for which the growth inhibition in assay [1] (setting [7]) is -1%; in assay [1] (setting [8]), 41%; in assay [1] (at 50.0 µM), 62.9%; in assay [2] (setting [7]), -5%; in assay [2] (setting [8]) it was 30%; in assay [2] (at 50.0 µM), 21.6%. The growth inhibition was -3% in assay [3] (setting [7]); 33% in assay [3] (setting [8]); 35.5% in assay [3] (at 50.0 µM); -9% in assay [4] (setting [7]); 22% in assay [4] (setting [8]); 31.1% in assay [4] (at 50.0 µM). Also, the growth inhibition in assay [5] (setting [7]) is -1%; in assay [5] (setting [8]), 65%; in assay [5] (at 50.0 µM) it was 84.8% (active); in assay [6] (setting [7]), 0%; in assay [6] (setting [8]), 28%; in assay [6] (at 50.0 µM), 37.8%.

On to `O=C1/C(=C/c2cccc(Br)c2)CCc2ccccc21`, for which the growth inhibition in assay [1] (setting [7]) was 1%; in assay [1] (setting [8]), 26%; in assay [1] (at 50.0 µM) it was 66.3%; in assay [2] (setting [7]), 8%; in assay [2] (setting [8]), 49%; in assay [2] (at 50.0 µM), 18.4%. Also, the growth inhibition in assay [3] (setting [7]) is 13%; in assay [3] (setting [8]) it was 58%; in assay [3] (at 50.0 µM), 61.4%; in assay [4] (setting [7]), -5%; in assay [4] (setting [8]) it was 16%; in assay [4] (at 50.0 µM) it was 22.4%. Besides, the growth inhibition in assay [5] (setting [7]) was 44%; in assay [5] (setting [8]), 82% (active); in assay [5] (at 50.0 µM), 74.6% (active); in assay [6] (setting [7]), 13%; in assay [6] (setting [8]) it was 64%; in assay [6] (at 50.0 µM), 65.8%.

For the compound `CC(C)=CCC/C(=C/CC/C(C)=C/CCc1ccoc1)C(=O)O`, the growth inhibition in assay [1] (setting [7]) is -5%; in assay [1] (setting [8]), 20%; in assay [1] (at 50.0 µM), 72.8% (active); in assay [2] (setting [7]), 3%; in assay [2] (setting [8]), 26%; in assay [2] (at 50.0 µM) it was 44.1%. The growth inhibition in assay [3] (setting [7]) is -9%; in assay [3] (setting [8]) it was 41%; in assay [3] (at 50.0 µM), 59.4%; in assay [4] (setting [7]), 17%; in assay [4] (setting [8]), 73% (active); in assay [4] (at 50.0 µM), 42.7%. Also, the growth inhibition in assay [5] (setting [7]) is -9%; in assay [5] (setting [8]), 64%; in assay [5] (at 50.0 µM) it was 53%; in assay [6] (setting [7]), 2%; in assay [6] (setting [8]) it was 35%; in assay [6] (at 50.0 µM) it was 62.3%.

In the case of `COc1ccc2c(c1)CCn1c(C)c(COC(=O)NC(C)C)c(COC(=O)NC(C)C)c1-2`, the growth inhibition is 17% in assay [1] (setting [7]); 98% (active) in assay [1] (setting [8]); 88.7% (active) in assay [1] (at 50.0 µM); 0% in assay [2] (setting [7]); 98% (active) in assay [2] (setting [8]); 92.3% (active) in assay [2] (at 50.0 µM). Also, the growth inhibition is 33% in assay [3] (setting [7]); 98% (active) in assay [3] (setting [8]); 89.2% (active) in assay [3] (at 50.0 µM); 10% in assay [4] (setting [7]); 97% (active) in assay [4] (setting [8]); 90.3% (active) in assay [4] (at 50.0 µM). Further, the growth inhibition in assay [5] (setting [7]) is 15%; in assay [5] (setting [8]) it was 98% (active); in assay [5] (at 50.0 µM), 88.7% (active); in assay [6] (setting [7]), 17%; in assay [6] (setting [8]), 98% (active); in assay [6] (at 50.0 µM), 87.7% (active).

On to `Cc1cccc[c]1[Sn]([Cl])([O][Sn]([Cl])([c]1ccccc1C)[c]1ccccc1C)[c]1ccccc1C`, for which the growth inhibition in assay [1] (setting [7]) was 61%; in assay [1] (setting [8]) it was 97% (active); in assay [1] (at 50.0 µM), 88.3% (active); in assay [2] (setting [7]), 46%; in assay [2] (setting [8]), 98% (active); in assay [2] (at 50.0 µM), 90.8% (active). The growth inhibition in assay [3] (setting [7]) was 40%; in assay [3] (setting [8]), 98% (active); in assay [3] (at 50.0 µM), 89% (active); in assay [4] (setting [7]), 20%; in assay [4] (setting [8]), 96% (active); in assay [4] (at 50.0 µM), 88.3% (active). Further, the growth inhibition was 42% in assay [5] (setting [7]); 98% (active) in assay [5] (setting [8]); 88.2% (active) in assay [5] (at 50.0 µM); 85% (active) in assay [6] (setting [7]); 96% (active) in assay [6] (setting [8]); 89.5% (active) in assay [6] (at 50.0 µM).

On to `Oc1ccc(CCCCCc2ccc(O)cc2)cc1`, for which the growth inhibition in assay [1] (setting [7]) was 4%; in assay [1] (setting [8]), 99% (active); in assay [1] (at 50.0 µM) it was 99.5% (active); in assay [2] (setting [7]), 15%; in assay [2] (setting [8]), 100% (active); in assay [2] (at 50.0 µM) it was 99.6% (active). Also, the growth inhibition in assay [3] (setting [7]) is 17%; in assay [3] (setting [8]), 100% (active); in assay [3] (at 50.0 µM), 99.7% (active); in assay [4] (setting [7]), 1%; in assay [4] (setting [8]), 99% (active); in assay [4] (at 50.0 µM), 99.2% (active). Further, the growth inhibition in assay [5] (setting [7]) is 13%; in assay [5] (setting [8]), 100% (active); in assay [5] (at 50.0 µM), 99.6% (active); in assay [6] (setting [7]) it was 7%; in assay [6] (setting [8]) it was 99% (active); in assay [6] (at 50.0 µM), 99.5% (active).
